Rab9 promoter act – activates the Rab9 promoter. Huh7 Rab9 promoter-luciferase reporter, luminescence, 24 h. Potency, µM (top dose mostly 9.22 µM), inactives show at the highest dose activation, negative = inhibition, most hits filed as activators. 2.8% of 320,000 active; also: % of control where 0% means no effect; nearly all actives have a fitted effect of over 60% in size
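Huh7 cells stably carrying Rab9 promoter–luciferase reporter, plated 1500 cells/well, compound added after 2 h and incubated 24 h at 37 °C; luciferase luminescence then read after 10 min with detection reagent.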
FLuc counter – firefly luciferase modulation, counter-screen for miR-21 project | P08659 | purified FLuc, Km substrates, luminescence inhibition | Potency, µM (top dose mostly 57.5 µM), inactives show at the highest dose activity change, negative = inhibition, hits mostly inhibitors | 6.9% of 360,000 active;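 also: plate controls were vehicle for no effect and reference inhibitor for full effect; nearly all actives have a fitted effect of over 55% in size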
Target sequence (P08659 whole entry, looked up): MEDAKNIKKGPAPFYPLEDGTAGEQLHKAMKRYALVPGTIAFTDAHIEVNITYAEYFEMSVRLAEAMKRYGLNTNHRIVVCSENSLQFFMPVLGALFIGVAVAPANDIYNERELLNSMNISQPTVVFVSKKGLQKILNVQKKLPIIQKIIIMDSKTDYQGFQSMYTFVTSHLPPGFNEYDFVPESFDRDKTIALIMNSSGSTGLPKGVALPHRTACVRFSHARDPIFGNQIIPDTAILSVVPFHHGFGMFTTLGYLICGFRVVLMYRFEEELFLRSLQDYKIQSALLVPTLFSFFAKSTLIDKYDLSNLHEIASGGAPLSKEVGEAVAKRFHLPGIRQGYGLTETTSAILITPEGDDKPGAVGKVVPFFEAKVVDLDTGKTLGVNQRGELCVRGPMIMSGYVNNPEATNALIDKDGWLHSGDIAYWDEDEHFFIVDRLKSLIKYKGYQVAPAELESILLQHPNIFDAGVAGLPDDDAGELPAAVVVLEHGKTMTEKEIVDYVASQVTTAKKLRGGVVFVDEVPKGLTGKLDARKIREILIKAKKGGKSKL
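Purified P. pyralis luciferase, 10 nM final, with Km-level 10 uM D-luciferin and 10 uM ATP in 50 mM Tris acetate pH 7.5, 10 mM Mg acetate, 0.01% Tween-20, 0.05% BSA; 6-point qHTS titration about 60 µM downward; luminescence read.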
ELG1 genotoxic – induces genotoxicity in HEK293T cells with luciferase-tagged ELG1; HEK293T ELG1-luciferase reporter, luminescence, 16 h; Potency, µM (top dose mostly 46 µM), for the others: top-dose activity change, positive = activation, usual class: activators; 1.3% of 330,000 active; also: % of control where 0% means no effect; nearly all actives have a fitted effect of over 60% in size
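Genotoxicity was scored as increased ELG1-luciferase reporter signal, measured by ONE-Glo luminescence (30 min, room temperature). Compound or vehicle exposure of the HEK293T reporter cells lasted 16 hr at 37°C.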
NPC1 promoter act – NPC1 promoter activation | Huh7 NPC1 promoter luciferase reporter, 24 h | Potency, µM (top dose mostly 9.22 µM), without a hit: at the highest dose activation, hits mostly activators | 2.4% of 320,000 active | AID 485313; also: % of control where 0% means no effect; nearly all actives have a fitted effect of over 60% in size
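Cells: Huh7 expressing luciferase under the NPC1 promoter, 1500/well. Seeded 2 h, compound added, incubated 24 h at 37 °C. Luciferase reagent, 10 min ambient, then luminescence.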
SMN2 splice enh – enhancers of SMN2 splice variant expression; 2.8% of 210,000 active; HEK293 SMN2-luciferase splicing reporter, luminescence, 30-36 h; Potency, µM (series often up to 46.1 µM), without a hit: top-dose activity change, positive = activation, most hits filed as activators; also: % of control where 0% means no effect; nearly all actives have a fitted effect of over 55% in size
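HEK293 cells carry an SMN2 […]–luciferase reporter in which exon 7 inclusion puts luciferase in frame. Cells were plated 10-12 h before compound addition, then incubated 30-36 h at 37C. ONE-Glo luminescence was read; sodium butyrate at 4.5 mM final served as control.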
Luc counter – blocks Kinase-Glo luciferase, a counter-screen artifact. Potency, µM (series often up to 38.3 µM), for inactives: at the highest dose activity change, negative = inhibition, actives largely listed as inhibitors. AID 1379. Q27757. Kinase-Glo luciferase, ATP luminescence, 8 min. 0.28% of 200,000 active; also: % is scaled to controls: 0 for no effect and ±100 for the full control effect; nearly all actives have a fitted effect of over 60% in size
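Compound is pinned into ATP-containing buffer (10 uM ATP, imidazole pH 7.2, 7 mM MgCl2). Kinase-Glo luciferase reagent is then added. Light output is recorded following an 8-min room-temperature incubation.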
Active calls of the source: *; ? = inconclusive; . = no result given. Shown are actives, neighbours in structure and some others; about 7.5% of the full set was active somewhere. Calls follow the shape of the dose curve; as a rule, active = well fitted curve in the direction sought with a large enough effect; inconclusive = small, poorly fitted or top-dose-only effect, or another doubt; inactive = no such curve, though single readings can be large; an effect the other way counts as inactive or inconclusive. Potency is read from the fitted curve at half-maximal effect.

SMILES | Rab9 promoter act | FLuc counter | ELG1 genotoxic | NPC1 promoter act | SMN2 splice enh | Luc counter
Cc1c(C(=O)NC(C)c2ccccc2)sc2ncnc(N(C)C3CCCCC3)c12 (stereo not given) | . | 7% | . | . | . | .
Cc1cc(SCC(=O)Nc2ccc(C(F)(F)F)cc2)nc(=O)[nH]1 | . | -8% | . | . | . | .
O=C(NC1CC1)c1cc2cc3ccccc3nc2s1 | 3.5µM* | 11µM* | ? | 2.2µM* | . | .
Cc1cc(C)c(C)c(OCC(=O)O/N=C(\N)c2ccncc2)c1 | -1% | 0% | -5% | 0% | . | .
Cc1ccc2c(c1)c1ncnc(N3CCC4(CC3)OCCO4)c1n2C | 16% | 11µM* | 15% | 17% | ? | 3%
CCOc1cc(C2C(C(=O)OC)=C(C)NC3=C2C(=O)c2ccccc23)c(Br)cc1O (stereo not given) | . | -12% | . | . | . | .
COc1ccc(NC(=O)c2cc3ccccn3n2)cc1 | ? | 2.1µM* | 1.2µM* | 1µM* | 6.3µM* | -25%
Cn1ncc(Cl)c1C(=O)NC(=S)Nc1sc2c(c1C#N)CCCCC2 | 5% | 12µM* | 1% | 19% | -17% | 0%
CC1CCCCN1C(=O)COC(=O)c1ccc2ccccc2n1 (stereo not given) | -4% | 8.5µM* | 1% | -8% | . | .
O=C(Cc1ccc(-c2ccccc2)cc1)Nc1ncccc1O | ? | 15µM* | ? | ? | . | .
CCOc1ccccc1C(=O)N(Cc1ccco1)Cc1ccccc1F | . | -5% | . | . | -20% | .
CCOC(=O)c1c(C)oc2nc(C)nc(N(C)Cc3ccccc3)c12 | . | -14% | . | . | . | .
Cc1cc(C)c2c(N)c(C(=O)c3ccc(Br)cc3)oc2n1 | 0% | ? | -3% | -1% | . | .
Cc1cc(C)cc(C(=O)Nn2cnnc2)c1 | 9% | 1% | 0% | -2% | . | .
Cc1cccc(C(=O)Nc2cc3nn(-c4ccc(C(C)C)cc4)nc3cc2C)c1 | . | 2.1µM* | . | . | 9% | .
Nc1nonc1-c1noc(-c2ccccc2Br)n1 | 5% | 17µM* | ? | 13% | ? | -3%
CC1=NN(c2ccc(C(=O)O)cc2)C(=O)/C1=C/c1ccc(-c2ccccc2F)o1 | 5% | 4.8µM* | 11% | -5% | . | .
CC(C)(C)c1nc2sc3c(c2c(=O)o1)CCCC3 | 2% | -7% | 3% | 1% | 3% | -5%
CC(C)OCCCn1c(SCc2ccccc2Cl)nc2c(sc3ccccc32)c1=O | . | -1% | . | . | . | .
Cc1ccc(C)c(CN2C(=O)c3ccccc3S(=O)(=O)c3ccc(C(=O)N4CCN(c5ccccn5)CC4)cc32)c1 | . | -3% | . | . | ? | .
Cc1cc(NC(=O)c2ccc(C#N)cc2)on1 | 5% | ? | 8% | 19% | . | .
CCc1ccc(NC(=O)CSc2nc(CSc3ccc(C)cc3)cc(=O)[nH]2)cc1 | -3% | 19µM* | 6% | -6% | . | .
Cc1sc2ncnc(N3CCN(Cc4ccccc4)CC3)c2c1-c1ccccc1 | -2% | 3% | -25% | 0% | . | .
Clc1cc(Br)ccc1OCCN1CCOCC1 | -4% | -13% | 1% | -3% | -1% | -3%
Cc1cc(-c2nc3cccnc3s2)ccc1NS(=O)(=O)c1cccs1 | 1.6µM* | 13µM* | ? | ? | . | .
CCCc1nn2cc(-c3ccc(C)c(C)c3)nc2s1 | . | 0.19µM* | . | . | 1.3µM* | .
COc1ccc(-c2nnc(SCc3nc4ccccc4s3)n2C(C)C)cc1 | ? | ? | ? | 25% | 29% | 2%
Cc1csc2nc(-c3cccc(NS(C)(=O)=O)c3)cn12 | . | 27µM* | . | . | . | .
O=C(N/N=C/c1ccccc1C(F)(F)F)c1ccc(O)cc1 | ? | 11µM* | ? | ? | 28% | 1%
Cc1ccc(-c2nn(-c3cccc(F)c3)cc2CN2CCN(c3ccccn3)CC2)o1 | -16% | ? | -9% | -1% | . | 0%

Screening data: PubChem BioAssay, National Center for Advancing Translational Sciences (NCATS)
